Compounds with a hit are over-represented: about 3.5% of the library has one in this group of screens.
FBW7 act: activators of human E3 ligase FBW7; AlphaScreen FBW7–phospho-cyclin E peptide binding, activator screen; Q969H0; AID 1259310; actives 0.13% (n = 650,000); normalized activity (activation), % at 26.1 µM; in the data active means normalized activity above about 1.9%;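 further: purified mutant Fbw7 with reduced substrate affinity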
Target sequence (Q969H0 whole entry, looked up): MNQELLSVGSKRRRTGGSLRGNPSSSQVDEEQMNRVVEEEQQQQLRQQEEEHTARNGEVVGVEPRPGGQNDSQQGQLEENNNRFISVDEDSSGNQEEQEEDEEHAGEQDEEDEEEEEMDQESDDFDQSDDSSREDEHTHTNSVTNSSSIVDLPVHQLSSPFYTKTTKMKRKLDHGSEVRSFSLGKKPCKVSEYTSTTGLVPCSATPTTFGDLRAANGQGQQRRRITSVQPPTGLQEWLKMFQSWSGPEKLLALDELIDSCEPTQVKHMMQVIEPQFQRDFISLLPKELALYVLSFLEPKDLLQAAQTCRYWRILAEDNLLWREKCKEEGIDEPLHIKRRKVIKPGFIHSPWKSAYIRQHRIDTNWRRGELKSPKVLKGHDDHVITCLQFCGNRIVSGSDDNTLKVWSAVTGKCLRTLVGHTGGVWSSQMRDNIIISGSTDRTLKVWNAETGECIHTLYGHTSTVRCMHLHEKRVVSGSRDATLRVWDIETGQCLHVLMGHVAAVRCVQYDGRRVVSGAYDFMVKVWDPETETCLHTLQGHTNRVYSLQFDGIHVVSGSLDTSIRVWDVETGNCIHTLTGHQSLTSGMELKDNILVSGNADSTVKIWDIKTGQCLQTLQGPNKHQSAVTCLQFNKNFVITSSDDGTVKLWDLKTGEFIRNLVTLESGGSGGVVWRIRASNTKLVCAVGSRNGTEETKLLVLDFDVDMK
MITF inh: inhibitors of human MITF | AlphaScreen MITF homodimerization, bead proximity signal | actives 0.91% (n = 650,000) | inhibition, % at 2.6 µM | O75030; in the data active means inhibition above about 50%;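 further: 0% = vehicle wells with protein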
TEAD-YAP inh: TEAD-YAP interaction inhibition | HEK-TIYL cells, TEAD-Gal4/YAP UAS-luciferase luminescence | inhibition, % at 9.12 µM | actives 1.4% (n = 640,000) | AID 1259422; in the data active means inhibition above about 32%;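 further: 0% = median of test compound wells and 100% = reference inhibitor wells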
GPR151 activ: activators of human GPR151. PathHunter beta-arrestin GPR151 cells, luminescence. actives 1% (n = 650,000). Q8TDV0. activation, % at 11.2 µM. AID 1508602; in the data active means activation above about 4.9%;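 further: 0% = median of compound wells and 100% = cells with positive control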
MITF inh conf: human MITF inhibition, confirmation | shares compounds with MITF inh | actives 16% (n = 4,700) | AID 1259372 | inhibition, % at 2.6 µM | AlphaScreen MITF homodimerization, biotin/His-MITF beads;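 active means inhibition above a cutoff derived from the DMSO control wells, cut at about 28% in these data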;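 further: 0% = MITF dimer wells with DMSO only; inhibitors lower the bead chemiluminescence by keeping MITF from dimerizing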
AlphaScreen DR: AlphaScreen optical interference, dose response counter-screen; shares compounds with MITF inh; AlphaScreen optical interference counterscreen, cell-free; IC50, µM; actives 6% (n = 480); call rule not given here
AlphaScreen intf2: counter-screen: compounds optically interfering with AlphaScreen. shares compounds with MITF inh. LysRS AlphaScreen counterscreen, signal interference, triplicate. inhibition, % at 2.6 µM. actives 7.6% (n = 4,700);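 active means inhibition above a cutoff derived from the DMSO control wells, cut at about 30% in these data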
The depositor's hits bear a star; · = not tested or not shown.

SMILES | FBW7 act | MITF inh | TEAD-YAP inh | GPR151 activ | MITF inh conf | AlphaScreen intf2 | others
Nc1ccc2oc(-c3cccc(Br)c3)nc2c1 | 0 | 9 | -42 | 1 | · | ·
O=C1CNS(=O)(=O)c2ccccc2N1 | 1 | 59* | -6 | 0 | 16 | 13
Cc1ccc(/C=c2\sc3ncnn3c2=O)o1 | 0 | 61* | 5 | 0 | 23 | -5
Cc1n[nH]c(C)c1CCC(=O)N/N=C\c1ccc(C(C)(C)C)cc1 | 0 | -12 | -21 | -1 | · | ·
Cc1ccc(C)c(NC(=O)CNCC(C)(C)CN(C)C)c1 | 0 | 74* | -3 | 0 | -3 | -1
COc1ccc(N=CC2=C(O)c3ccccc3C2=O)cc1OC | 0 | 10 | 11 | -2 | · | ·
CC(C)(c1ccc(O)c(N)c1)c1ccc(O)c(N)c1 | 1 | 74* | -1 | 0 | 8 | 33*
N#C/C(=C(/O)c1ccc(Cl)cc1Cl)c1nnc(N2CCOCC2)n1-c1ccccc1 | 0 | 6 | -13 | 1 | · | ·
COC(=O)C(NCC(=O)NCc1ccc(Cl)cc1)C(C)C (centres undefined) | 0 | 66* | 5 | -1 | 15 | 19
CC1(C)c2ccccc2N(CC(=O)NCc2ccccc2)C12C=Cc1cc([N+](=O)[O-])ccc1O2 (centres undefined) | 0 | 3 | 3 | 0 | · | ·
CCOCCCNCC(=O)N1c2ccc(C)cc2C(C)CC1(C)C (centres undefined) | 0 | 56* | 5 | 1 | 17 | 9
COCCO[C@H]1[C@H](NC(=O)C(C)C)c2ccccc2C12CCN(C(=O)c1cn[nH]c1)CC2 | 0 | -1 | 3 | -1 | · | ·
NC(=O)C1CCN(Cc2ccc(Cl)c(Cl)c2)CC1 | 0 | 53* | 5 | -1 | -2 | 3
Cc1cc(C)nc(SCC(=O)Nc2nc3ccccc3s2)n1 | 0 | -5 | -4 | -1 | · | ·
COc1cc(CN2CCN(Cc3cccc(Br)c3)CC2)cc2c1OCO2 | 0 | 65* | 1 | 0 | 1 | 14
CC1CC(C)CN(C(=O)c2cccc3c2-c2ccccc2C3=O)C1 (centres undefined) | 0 | 66* | -9 | -1 | 5 | -4
O=C(CN1C(=O)c2ccc([N+](=O)[O-])cc2C1=O)Nc1ccccc1C(F)(F)F | 0 | 0 | 2 | 0 | · | ·
CCN1CCN(CC(=O)Nc2ccccc2)CC1 | 0 | 59* | 2 | 1 | -1 | 10
COc1ccccc1CN1CCN(C(=O)c2ccccc2)CC1 | 0 | 60* | 8 | 0 | 6 | 7
Cc1ncc(CO)c(/C=N/Nc2nc3ccccc3o2)c1O | -1 | 65* | 11 | -1 | 19 | 47*
CCc1cc(-c2nc(N)ncc2-c2ccc(Br)cc2)c(O)cc1OC | 0 | 1 | -3 | 0 | · | ·
O=C1C2C(C(=O)N1c1ccc(Br)cc1)N1CCCN1C2c1ccc(F)cc1 (centres undefined) | 0 | 65* | 8 | 2 | 5 | 9
CCN1CCN(CCOCCOc2cccc(Oc3ccccc3)c2)CC1 | 0 | 79* | -1 | 0 | 6 | 13
O=C(O)c1cc(N/N=C/c2ccc(N3CCOCC3)s2)ccc1Cl | 0 | 76* | -16 | -1 | 60* | 21 | AlphaScreen DR=>7.1
O=C(CN1CCCCC1)Nc1c2c(nc3ccccc13)N(c1ccccc1)CC2 | 0 | 32 | 0 | 1 | · | ·
SMILES | FBW7 act | MITF inh | TEAD-YAP inh | GPR151 activ | MITF inh conf | AlphaScreen intf2 | others
Fc1ccc(NCc2nnc(SCCN3CCOCC3)n2-c2ccccc2)cc1 | 0 | 67* | 3 | -1 | 11 | 10
O=C(CNCC1CCCCC1)Nc1ccc(CN2CCCCC2)cc1 | 0 | 63* | -1 | 0 | 10 | 14
COC(=O)Nc1ccc(S(=O)(=O)N2CCC(C)CC2)cc1 | 0 | 75* | 2 | 1 | 7 | 19
c1ccc(CN2CCN(C3CCCCCC3)CC2)nc1 | 0 | 67* | 4 | -1 | -9 | 15
COC(=O)c1cccc(-n2c(C)cc(/C=C(/C#N)C(=O)NCc3ccco3)c2C)c1 | 0 | 18 | 21 | 0 | · | ·
Clc1ccc(CN2CCN(C3CCCCC3)CC2)cc1 | 0 | 67* | -9 | 0 | 5 | 17
CC(=O)N/C(=C\c1ccccc1)C(=O)OCC(=O)OC(C)(C)C | 0 | 54* | -8 | 0 | 14 | 12
CCOCc1ccc(O)c2ncccc12 | -2 | 98* | 88* | 0 | 82* | 101*
COc1ccc2c(c1)C(C)CC(C)(C)N2C(=O)CNCCN1CCOCC1 (centres undefined) | 0 | 88* | 1 | 1 | 9 | 18
CC1(NCC(O)COc2ccccc2)CCS(=O)(=O)C1 (centres undefined) | 0 | 65* | 8 | 0 | 2 | -2
Fc1cccc(-c2nc3ccccc3[nH]2)c1 | 0 | 1 | -43 | -5 | · | ·
Cc1cccc(C(=O)Oc2cccc(NC3=NS(=O)(=O)c4ccccc43)c2)c1 | 0 | 0 | 11 | 1 | · | ·
CC(C)CN(CC(C)C)C(=S)NC1CCCCC1 | 0 | 69* | 5 | 0 | 8 | 8
O=[N+]([O-])c1ccc(Nc2cccc(O)c2)c([N+](=O)[O-])c1 | 0 | 16 | 3 | 3 | · | ·
COc1ccc(CN(C)CCc2ccccn2)c(OC)c1OC | 0 | 58* | 0 | 1 | 13 | 15
Cc1ccccc1C(=O)Nc1ccc(C(=O)OC(C)C)cc1 | 0 | 1 | -25 | -1 | · | ·
COc1ccc(N(CC(=O)NCCSC(C)(C)C)S(=O)(=O)c2ccccc2)cc1 | 0 | 8 | -5 | -2 | · | ·
CN(C)c1cccc(Nc2nccn3c(-c4ccccc4)cnc23)c1 | 0 | -7 | -2 | 0 | · | ·
COc1cc(Br)cc(/C=N\NC(=O)CNc2ccccc2C)c1O | 0 | 5 | 20 | 1 | · | ·
Cc1cc(Br)ccc1N1C(=O)/C(=C/c2ccc(Br)cc2)C=C1c1ccccc1 | 0 | -4 | 0 | 2 | · | ·
c1cc2c(cc1Cc1nn[nH]n1)OCO2 | 0 | 66* | 1 | 1 | 4 | -2
CCOC(=O)c1cnc(-n2[nH]c(C)c(Cc3ccccc3)c2=O)[nH]c1=O | 0 | 96* | 1 | 1 | 87* | 100*
COc1cccc(NC(=O)NCCCNc2nc3cc4c(cc3cc2C#N)OCO4)c1 | 0 | -2 | -4 | 0 | · | ·
CN(CC(=O)NCc1ccccn1)S(=O)(=O)c1ccc(F)cc1 | 0 | 10 | -1 | -1 | · | ·
CCCCN(Cc1ccccc1)c1ncnc(N)c1[N+](=O)[O-] | 0 | 6 | 8 | 4 | · | ·
Cc1c(NC(=O)C(C)OC(=O)c2cc3c(s2)CCC3)c(=O)n(-c2ccccc2)n1C (centres undefined) | 0 | 80* | 8 | -1 | 80* | 10 | AlphaScreen DR=>6.7
CN1CCN(CCOc2ccccc2-c2ccccc2)CC1 | 0 | 55* | -1 | -1 | 4 | 5
Cc1cc2ccccc2n2c(=O)n(CC(=O)N(C)C3CCCCC3)nc12 | 0 | 14 | -3 | -1 | · | ·
